Laboratory results reported in PubChem BioAssay (NCI).
About 83,000 compounds went through this panel and 20% of them were active in at least one assay; those are over-represented in the sample as a whole.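 Results are percent growth after 48 hours of single-concentration exposure. 100 means growth as in untreated cells, lower positive values show inhibition; negative values down to -100 show cell death.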 Calls of active or inactive are those of the source. The calls were made as follows: active = growth percent below 10; inactive = the rest.

Assays:
Test in all cases: NCI-60 one-dose screen, 48 h (100 = growth as untreated, 0 = no growth, -100 = all killed)
Conditions in all cases: 10 µM unless noted
BT-549 breast = test system: BT-549 breast
MDA-MB-435 melanoma = test system: MDA-MB-435 melanoma
SW-620 colon = test system: SW-620 colon
MCF7 breast = test system: MCF7 breast
HCT-116 colon = test system: HCT-116 colon
HCC-2998 colon = test system: HCC-2998 colon
KM12 colon = test system: KM12 colon

Measured: growth

CCOC(=O)C1OC1(c1ccccc1)c1ccccc1 (centres undefined)
inactive: BT-549 breast 110% | MDA-MB-435 melanoma 104% | SW-620 colon 105% | MCF7 breast 105% | HCT-116 colon 107% | HCC-2998 colon 117% | KM12 colon 94.3%

COc1cccc(NC(=O)c2sc3nc4c(cc3c2N)C(=O)CCC4)c1
inactive: BT-549 breast 29.9% | SW-620 colon 23.6% | MCF7 breast 29.4% | HCT-116 colon 17.6% | HCC-2998 colon 19.9% | KM12 colon 16.6%
active: MDA-MB-435 melanoma -37.2%

CC1(C)C(=O)CC[C@]2(C)[C@H]3C(=O)C=C4[C@@H]5C[C@@](C)(C(=O)NCCNCCN)CC[C@]5(C)CC[C@@]4(C)[C@]3(C)CC[C@@H]12
inactive: BT-549 breast 91.7% | MDA-MB-435 melanoma 101% | SW-620 colon 102% | MCF7 breast 90.6% | HCT-116 colon 83.2% | HCC-2998 colon 101% | KM12 colon 98.7%

O=c1c2sc3ncc(Br)cc3c2ncn1-c1cccc(Cl)c1
inactive: BT-549 breast 78.9% | MDA-MB-435 melanoma 75.2% | SW-620 colon 58.8% | MCF7 breast 94.2% | HCT-116 colon 27.4% | HCC-2998 colon 104% | KM12 colon 72.2%

Cn1cc(-c2nc(-c3c[nH]c4ncccc34)cs2)c2cc(F)ccc21
inactive: BT-549 breast 58% | SW-620 colon 31.8% | HCT-116 colon 20.3% | HCC-2998 colon 20.5%
active: MDA-MB-435 melanoma 0.641% | MCF7 breast 7.84% | KM12 colon -12.7%

CC(C)(C)c1[nH]nc2c1C(c1cc3ccccc3[nH]c1=O)Nc1cc(C(=O)OCc3ccccc3)ccc1N2 (centres undefined)
inactive: BT-549 breast 56.4% | MDA-MB-435 melanoma 39.9% | SW-620 colon 54.4% | MCF7 breast 38.1% | HCT-116 colon 38.4% | HCC-2998 colon 55.9% | KM12 colon 31%

Clc1ccccc1-c1nc(Nc2nc3ccccc3s2)nc(C(Cl)(Cl)Cl)n1
inactive: BT-549 breast 84.2% | MDA-MB-435 melanoma 49% | SW-620 colon 39.5% | MCF7 breast 32.6% | HCT-116 colon 19.1% | HCC-2998 colon 54.1% | KM12 colon 31.3%

Cc1nn2c(-c3nc4cc(Cl)c(Cl)cc4[nH]3)c(-c3ccc(F)cc3)nc2s1
inactive: BT-549 breast 44.2% | MDA-MB-435 melanoma 26.6% | SW-620 colon 39.5% | MCF7 breast 40.1% | HCC-2998 colon 75.8% | KM12 colon 39.3%
active: HCT-116 colon 2.83%

c1ccc(-c2nc(Nc3ccc(-c4nc5ccccc5[nH]4)cc3)nc(N3CCOCC3)n2)cc1
active: MDA-MB-435 melanoma -81.1% | SW-620 colon -82.9% | MCF7 breast -76.2% | HCT-116 colon -81.5% | HCC-2998 colon -80.7% | KM12 colon -76.6%
inactive: BT-549 breast 33.7%

CCN1CCN(C(=O)[C@]23CC[C@@H](C)[C@H](C)[C@H]2C2=CC[C@@H]4[C@@]5(C)C/C(=C/c6cccc(OC)c6OC)C(=O)C(C)(C)[C@@H]5CC[C@@]4(C)[C@]2(C)CC3)CC1
inactive: BT-549 breast 55% | MDA-MB-435 melanoma 43.4% | SW-620 colon 33.3% | MCF7 breast 12.2% | HCT-116 colon 17.9% | HCC-2998 colon 44.6% | KM12 colon 32.7%

Cc1ccc(S(=O)(=O)Nc2ccc(-c3cc(-c4cccc(F)c4)c(C#N)c(=O)[nH]3)cc2)cc1
active: HCT-116 colon 8.61%
inactive: BT-549 breast 74.7% | MDA-MB-435 melanoma 96.3% | SW-620 colon 73.5% | MCF7 breast 16.9% | HCC-2998 colon 104% | KM12 colon 72.9%

O=C(/C(=C(\C(=O)c1ccccc1)c1ccccc1)c1ccccc1)c1ccccc1
inactive: MDA-MB-435 melanoma 73.6% | SW-620 colon 38.5% | MCF7 breast 42.6% | HCT-116 colon 14.1% | HCC-2998 colon 52% | KM12 colon 17.1%

COC(=O)[C@]12CC[C@@H](C)[C@H](C)[C@@H]1C1=CC[C@@H]3[C@@]4(C)C(c5ncon5)=C[C@@](C)(CO)C4=CC[C@@]3(C)[C@]1(C)CC2
active: BT-549 breast 8.08% | MDA-MB-435 melanoma -24% | SW-620 colon -34.7% | MCF7 breast -63% | HCT-116 colon -83.1% | HCC-2998 colon -83.3% | KM12 colon -47.6%

Cc1cc(N2CCN(C)CC2)nc(N(CCNc2ccnc3cc(Cl)ccc23)Cc2ccco2)n1
inactive: BT-549 breast 31.1% | SW-620 colon 38.2% | MCF7 breast 17.1% | HCT-116 colon 17.1% | HCC-2998 colon 92.7% | KM12 colon 34.2%
active: MDA-MB-435 melanoma -39.8%

C/C(Cc1ccc(Cl)cc1)=C(/c1ccc(Cl)cc1)c1ccc(OCCN2CCCC2)cc1
inactive: BT-549 breast 99.2% | MDA-MB-435 melanoma 82% | SW-620 colon 58.6% | MCF7 breast 31% | HCT-116 colon 30.7% | HCC-2998 colon 68.7% | KM12 colon 53.8%
